Results as given in PubChem BioAssay (NCATS).
Active and inactive are the calls of the source. Calls come from the whole dose curve; as a rule, active = well fitted activation curve with a large enough effect; inconclusive = small, poorly fitted or top-dose-only effect; inactive = flat fitted curve, though single readings scatter.

Assay: Confirmation and Secondary Assay for Modulators of Hemoglobin Beta Chain Splicing at IVS2 705 locus (AID 930); note: % of control where 0% means no effect
Conditions: HeLa EGFP-705 splicing reporter, GFP fluorescence, 48 h; series mostly up to 38.3 µM; activation: at the top concentration
From the text: NIH Chemical Genomics Center [NCGC] NIH Molecular Libraries Screening Centers Network [MLSCN] MLSCN Grant: 1 X01 MH080684-01 PI Name: Dr. Ryszard Kole NCGC Assay Overview: Modulation of Alternative Splicing as Therapy Abnormal splicing is associated with a number of diseases, including cancer and genetic diseases such as cystic fibrosis, muscular dystrophy and beta-thalassemia. Alteration of disease associated splicing patterns provides a promising target for treatment. […] Mutations in the second intron of the b-globin gene at positions 654 or 705 are clinically relevant and cause mis-splicing which results in an out of frame gene product. […] EGFP-705 HeLa Cells as screen system. HeLa cell lines were stably transfected with a construct in which the EGFP (enhanced green fluorescent protein) cDNA was interrupted by the second intron of the beta-globin gene (IVS2-705). The ISV2 intron contains mutations which cause mis-splicing of EGFP and premature termination of EGFP which results in a nonfluorescent protein product. […] Expression of the transgene was driven by the CMV promoter. We concluded that a low molecular weight compound, which restored correct splicing of intron 2 would also generate functional EGFP protein, resulting in a fluorescent signal. Thus, the HeLa cells that express the EGFP-705 construct can be used for validation of splice site specificity of compounds identified in primary screening of the ISV2 654 construct.
NCGC Assay Protocol Summary: Confirmatory Screening. Freshly thawed HeLa EGFP-705 cells were seeded in 5 ul of optimem media (Invitrogen) containing 2 % fetal calf serum (Hyclone) and 1x penicillin/streptomycin (Invitrogen) at a concentration of 500 cells per well in 1536-well plates. Cells were incubated overnight at 37C in 5% CO2. The next day, cells were treated with DMSO, 500 nM antisense ISV2 654 PNA control oligo, or library compound and allowed to grow at 37C in 5% CO2 for 2 days. The PNA oligo blocked the mutation site in the intron and allowed proper (wild type) splicing to occur, resulting in full length EGFP expression and also allowed for optimization of the assay parameters. Plates were read in the Acumen Explorer (TTP Labtech) using 488 nm laser excitation and 500-520 nm emission PMT filter in a 1 x 8 uM capture mode. Fluorescnet objects ranging in size from 5 to 250 uM were measured and the total peak GFP intensity for each well was used for data analysis. Keywords: Thalassemia, beta-thalassemia, beta-globin, EGFP, ISV2 654, ISV2 705, SSO, PNA, antisense, splicing, MLSMR, MLSCN, NIH Roadmap, qHTS, NCGC

Structure (SMILES) | activation | outcome
CN(C)C(=O)c1ccc(-c2nc(NCc3cccs3)c3ccccc3n2)cc1 | 0.22% (inactive) | –
CNc1ncnc2ccc(-c3ccccc3OC)cc12 | 0.0473% (inactive) | –
Nc1ncnc2c1ncn2C1OC(CO)C(O)C1O (stereo not given) | – | inactive
COc1ccccc1-c1nccc(NCc2cccc(C)c2)n1 | 1.47% (inactive) | –
O=C1C=C(O)c2ccccc2C1=O | 0.919% (inactive) | –
O=c1c(O)c(-c2ccc(O)cc2)oc2ccccc12 | 1.37% [at 46.1 µM] (inactive) | –
COc1ccc(CNc2cc(-c3ccccc3CN(C)C)ncn2)c(OC)c1 | 1.02% (inactive) | –
CN(C)C(=O)c1ccc(-c2nc(N(C)Cc3ccco3)c3ccccc3n2)cc1 | -0.52% (inactive) | –
Cc1cccc(CNc2ncnc3ccc(-c4ccccc4C#N)cc23)c1 | 0.379% (inactive) | –
CC(=O)NCCNc1nc(-c2ccccc2CN(C)C)nc2ccccc12 | 0.296% (inactive) | –
O=C(O)c1cc(O)c2c(c1)C(=O)c1cc(O)cc(O)c1C2=O | 0.69% (inactive) | –
N#Cc1cccc(-c2nc(Nc3ccncc3)c3ccccc3n2)c1 | -0.301% (inactive) | –
CC(C)=CCC/C(C)=C/CC/C(C)=C/CC/C(C)=C/CC/C(C)=C/CC/C(C)=C/CC/C(C)=C/CC/C(C)=C/CC/C(C)=C/CO | 3.12% (inactive) | –
O=c1ccc2cc(O)c(O)cc2o1 | 2.85% [at 46.1 µM] (inactive) | –
c1cncc(CNc2nc(-c3ccc4c(c3)OCO4)nc3ccccc23)c1 | 0.411% (inactive) | –
Nc1c2ccccc2nc2ccccc12 (tested in a mixture with another compound) | 1.1% [at 46.1 µM] (inactive) | –
CS(=O)(=O)Nc1cccc(-c2nc(NCCN3CCOCC3)c3ccccc3n2)c1 | -0.442% (inactive) | –
Cc1cccc(CNc2ccnc(-c3cccc(NS(C)(=O)=O)c3)n2)c1 | 0.463% (inactive) | –
Cc1cccc(CNc2nc(-c3ccoc3)nc3ccccc23)c1 | -0.366% (inactive) | –
COc1cccc(-c2cncnc2NCc2ccc(OC)cc2OC)c1 | 0.255% (inactive) | –

Structure (SMILES) | activation | outcome
N[C@H](C(=O)O)C(O)C(O)C(O)CO (stereo not given in full) | -0.312% (inactive) | –
O=c1ccc2ccc(O)cc2o1 | -0.0499% (inactive) | –
Cc1cnc(CNc2nc(-c3ccc(C(=O)N(C)C)cc3)nc3ccccc23)cn1 | -0.8% (inactive) | –
Cc1cccc(CNc2nc(-c3cccc(NS(C)(=O)=O)c3)nc3ccccc23)c1 | -0.384% (inactive) | –
COc1ccc(CNc2nc(-c3ccoc3)nc3ccccc23)c(OC)c1 | -0.736% (inactive) | –
Cc1occc(=O)c1O | 0.345% (inactive) | –
O=C1CC[C@@]23/C=C/C(=O)NCCCCNCCCNC(=O)/C=C/c4ccc(c2c4)OC3C1 (stereo not given in full) | 4.43% [at 46.1 µM] (inactive) | –
COc1ccc(-c2cc(=O)c3c(OC)c(OC)c(OC)c(OC)c3o2)cc1 | -0.189% (inactive) | –
Cc1noc(C)c1-c1nc(N2CCOCC2)c2ccccc2n1 | 1.01% (inactive) | –
COC(=O)c1c(C)c2c(c(C)c1O)OC(=O)c1c(C)c(Cl)c(O)c(Cl)c1O2 | -0.79% [at 46.1 µM] (inactive) | –
C=CCc1ccc(OC(=O)c2ccccc2)c(OC)c1 | 2.75% (inactive) | –
CC(=O)NCCNc1nc(-c2ccc(N(C)C)cc2)nc2ccccc12 | 0.533% (inactive) | –
CC1(C)C=CC(=O)[C@]2(C)C1CC(=O)[C@]1(C)C2CC[C@@]2(C)C(c3ccoc3)OC(=O)C3OC321 (stereo not given in full) | 4.71% [at 46.1 µM] (inactive) | –
Cc1cccc(CNc2ncncc2-c2cccc(NS(C)(=O)=O)c2)c1 | 0.151% (inactive) | –
Cc1cccc(CNc2nc(-c3c(C)noc3C)nc3ccccc23)c1 | 0.659% (inactive) | –
Cc1noc(C)c1-c1ccc2ncnc(NCc3ccccc3)c2c1 | 0.392% (inactive) | –
c1cncc(-c2ccc3ncnc(N4CCNCC4)c3c2)c1 | -0.483% (inactive) | –
COc1ccc2[nH]cc(CCNc3nc(-c4ccoc4)nc4ccccc34)c2c1 | 2.49% (inactive) | –
CN1CCN(c2ccnc(-c3ccccc3C(F)(F)F)n2)CC1 | -0.159% (inactive) | –
Cc1cc(OC(=O)c2c(C)cc(O)cc2O)cc(O)c1C(=O)O | -0.515% [at 46.1 µM] (inactive) | –
